Reference: paper PMC4336329 (PLoS ONE, 2015)
The whole screen tested about 310,000 compounds, of which about 14,000 (4.5%) showed an effect of 50% or more. Effects have a minus sign here. The sample as a whole holds a higher share of strong results than the screen did.

Target: human ether-à-go-go-related gene (hERG) potassium channel (human, UniProt Q12809)
Experiment: primary screen, population patch clamp on CHO cells stably expressing hERG; higher = less effect of the substance
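Also: peak tail current of the secondary pulse compared with the same well before compound.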

Sequence of human ether-à-go-go-related gene (hERG) potassium channel (Q12809 whole entry, looked up): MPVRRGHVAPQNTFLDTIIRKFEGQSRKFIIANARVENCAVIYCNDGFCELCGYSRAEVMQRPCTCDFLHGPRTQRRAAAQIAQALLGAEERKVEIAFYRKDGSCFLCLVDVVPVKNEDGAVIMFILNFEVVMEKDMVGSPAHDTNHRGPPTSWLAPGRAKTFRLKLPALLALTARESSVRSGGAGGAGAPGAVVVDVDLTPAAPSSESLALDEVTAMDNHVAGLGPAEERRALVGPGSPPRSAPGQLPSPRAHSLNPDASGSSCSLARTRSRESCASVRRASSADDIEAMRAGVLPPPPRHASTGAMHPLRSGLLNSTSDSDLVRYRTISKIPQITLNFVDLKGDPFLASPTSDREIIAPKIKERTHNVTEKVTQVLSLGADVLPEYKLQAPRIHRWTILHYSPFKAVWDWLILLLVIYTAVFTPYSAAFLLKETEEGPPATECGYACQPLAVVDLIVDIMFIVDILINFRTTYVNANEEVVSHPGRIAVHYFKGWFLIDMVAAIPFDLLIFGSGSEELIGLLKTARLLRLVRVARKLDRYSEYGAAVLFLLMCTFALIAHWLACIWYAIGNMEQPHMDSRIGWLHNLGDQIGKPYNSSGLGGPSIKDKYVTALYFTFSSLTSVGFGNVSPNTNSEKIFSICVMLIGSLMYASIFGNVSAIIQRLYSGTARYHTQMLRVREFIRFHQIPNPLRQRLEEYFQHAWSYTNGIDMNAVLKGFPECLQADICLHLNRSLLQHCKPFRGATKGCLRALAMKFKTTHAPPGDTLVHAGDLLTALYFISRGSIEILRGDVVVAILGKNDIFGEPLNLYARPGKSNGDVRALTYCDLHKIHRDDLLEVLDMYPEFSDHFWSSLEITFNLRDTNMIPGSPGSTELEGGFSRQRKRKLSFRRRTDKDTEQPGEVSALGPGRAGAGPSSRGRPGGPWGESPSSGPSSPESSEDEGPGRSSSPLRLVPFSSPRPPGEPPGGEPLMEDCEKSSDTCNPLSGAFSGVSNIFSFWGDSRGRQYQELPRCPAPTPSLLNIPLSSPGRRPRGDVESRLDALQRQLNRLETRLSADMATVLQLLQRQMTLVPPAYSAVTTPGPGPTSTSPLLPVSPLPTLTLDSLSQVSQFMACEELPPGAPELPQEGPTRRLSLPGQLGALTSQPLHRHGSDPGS

Point of comparison: CC(O)CN1CC(O)=C(c2nc3ccccc3s2)C1=N (centres unmarked), “hERG current change (%, negative = inhibition) at 10uM” value 3.89%. Against it:
- Cc1ccc(C2=NN3C(C(=O)c4ccccc4)Oc4ccccc4C3C2)cc1 (centres unmarked) — lower, 0.487%
- COC(=O)c1cc(NC(=O)CN(c2ccccc2OC)S(=O)(=O)c2ccccc2)ccc1Cl — lower, 1.44%
- O=S(=O)(NC(=NC1CCCCC1)c1ccccc1F)c1ccccc1 — higher, 10.4%
- Cc1ccc(C2=C(CC(=O)O)C(=O)CC2)cc1 — higher, 12.1%
- O=C(O)CCCN1C(=O)C2C3c4ccccc4C(c4ccccc43)[C@@H]2C1=O (some centres unmarked) — higher, 13%
- CSc1ccc(C2NC(=O)c3ccccc3N2)cc1 (centres unmarked) — higher, 5.54%
- COc1ccc(NC(=O)CSc2nccn2Cc2ccccc2)cc1 — lower, -4.86%
- O=C(Cc1ccc([N+](=O)[O-])cc1)c1ccc(O)cc1O — lower, -40.4%
- CCN1CCN(c2ccc(S(=O)(=O)N3CCCCC3)cc2NC(=O)Cc2c(F)cccc2Cl)CC1 — lower, -8.09%
- CN1CCN(c2ccc(S(=O)(=O)N3CCCCC3)cc2NC(=O)Cc2ccc(Cl)cc2)CC1 — lower, -72%
- O=C(Cc1ccc(Cl)cc1)Nc1cc(S(=O)(=O)N2CCOCC2)ccc1N1CCCC1 — lower, -37.3%
- CN1CCN(c2ccc(S(=O)(=O)N3CCCCC3)cc2NC(=O)CSCc2ccccc2)CC1 — lower, -20.5%
- CC(=O)NCCC(=O)Nc1cc(S(=O)(=O)N2CCCCC2)ccc1N1CCN(C)CC1 — lower, -9.13%
- COc1ccccc1CCC(=O)Nc1cc(S(=O)(=O)N2CCCCC2)ccc1N1CCN(C)CC1 — lower, -26.5%
- COc1ccc(CC(=O)Nc2cc(S(=O)(=O)N3CCOCC3)ccc2N2CCOCC2)cc1 — lower, 0.344%
- O=C(Cc1c(F)cccc1Cl)Nc1cc(S(=O)(=O)N2CCCCC2)ccc1N1CCOCC1 — lower, -52.2%
- CN1CCN(c2ccc(S(=O)(=O)N3CCCCC3)cc2NC(=O)CCc2ccccc2)CC1 — lower, -53.3%
- COc1ccc(CC(=O)Nc2cc(S(=O)(=O)N3CCCCC3)ccc2N2CCN(C)CC2)cc1 — lower, -54%
- CN1CCN(c2ccc(S(=O)(=O)N3CCOCC3)cc2NC(=O)CCc2ccccc2)CC1 — lower, -8.75%
- CN1CCN(c2ccc(S(=O)(=O)N3CCCCC3)cc2NC(=O)Cc2c(F)cccc2Cl)CC1 — lower, -21.8%
- Cc1ccc(C(=O)COC(=O)c2ccccc2NC(=O)c2ccccc2)cc1[N+](=O)[O-] — higher, 4.55%
- O=C(COC(=O)/C=C/c1ccc(Cl)cc1Cl)Nc1ccc2c(c1)OCCO2 — higher, 18.5%
- O=C(Nc1cccc(C(=O)O)c1)/C(=C\c1ccco1)NC(=O)c1ccccc1Cl — higher, 7.53%
- COC(=O)c1[nH]c(C)c(/C(O)=C2\C(=O)C(=O)N(CCN3CCOCC3)C2c2ccc(C)o2)c1C (centres unmarked) — lower, -6.49%
- Cc1c(CCC(=O)O)c(=O)oc2cc3occ(-c4ccc(Cl)cc4)c3cc12 — higher, 21.7%
- Cc1ccc(Oc2nnc(-c3cccs3)c3ccccc23)cc1 — lower, -0.00742%
- CNC(=O)COC(=O)c1cccnc1SC — lower, 3.53%
- CCN1CCN(c2ccc(S(=O)(=O)N3CCCCC3)cc2NC(=O)Cc2ccccc2)CC1 — lower, -33.5%
- CCN1CCN(c2ccc(S(=O)(=O)N3CCCCC3)cc2NC(=O)Cc2ccc(Cl)c(Cl)c2)CC1 — lower, -48.5%
- CCN1CCN(c2ccc(S(=O)(=O)N3CCCCC3)cc2NC(=O)Cc2ccc(OC)cc2)CC1 — lower, -60.1%
- CCOC(=O)C1(CC)NC(c2ccc(OC)c(OC)c2)C2C(=O)N(c3cccc(C(C)=O)c3)C(=O)C21 (centres unmarked) — higher, 16.5%
- Cc1ccc(S(=O)(=O)/N=C2/C=C(C3C(=O)CC(C)(C)CC3=O)C(=O)c3ccccc32)cc1 — lower, 0.322%
- COc1cccc(CNC(=S)Nc2cc(C)cc(C)c2)c1 — higher, 6.62%
- N#Cc1cccc(NC(=O)CCn2ccnc2)c1 — lower, 2.87%
- O=C(COc1ccc2c(c1)OCO2)Nc1cccc(F)c1 — higher, 19.8%
- N#Cc1ccc(OCC(=O)Nc2ccncc2)cc1 — higher, 18.1%
- O=C(COc1ccc(-n2ccnc2)cc1)Nc1cccc(Cl)c1 — lower, -38.9%
- O=C(COc1ccc(-n2ccnc2)cc1)Nc1cccc(F)c1 — lower, -54.6%
- N#Cc1cccc(NC(=O)COc2ccc(-n3ccnc3)cc2)c1 — lower, -67.5%
- O=C(NCc1ccccc1)C1c2ccccc2Oc2ccccc21 — higher, 7.83%
- Cc1ccc(-n2c(N)cc(=O)nc2SCC(=O)NC2CCCCC2)cc1C — higher, 8.7%
- COc1ccc(CCN2C(=O)CC(N3CCN(S(=O)(=O)c4ccccc4)CC3)C2=O)cc1OC (centres unmarked) — lower, -5.73%
- CCOc1ccc(S(=O)(=O)Nc2ccc(C(=O)NCc3ccncc3)cc2)cc1 — lower, -22.2%
- Cc1cc(Nc2ccc3c(c2)OCCO3)n2ncnc2n1 — lower, -42.7%
- CCc1c(C)nc2ncnn2c1Nc1ccc(C)cc1 — lower, -5.65%
- CCc1c(C)nc2ncnn2c1Nc1ccc(C)c(C)c1 — lower, -17.6%
- Cc1nc2ncnn2c(Nc2ccc3c(c2)OCO3)c1Cc1ccccc1 — lower, -55.1%
- CCc1c(C)nc2ncnn2c1Nc1ccc(C#N)c(Cl)c1 — lower, -50.6%
- Cc1nc2ncnn2c(Nc2ccc3c(c2)OCCO3)c1C — lower, 0.223%
- COc1ccc(CC(=O)NNS(=O)(=O)c2ccc(F)cc2)cc1OC — lower, 0.969%
- COc1ccc(-n2c(C)cc(C(=O)CN3CCCCC3)c2C)cc1 — lower, 1.6%
- CNc1nc(C)c(C(=O)OCc2ccccc2)s1 — higher, 15.9%
- O=C(Nc1c2c(nn1-c1ccccc1)CS(=O)C2)c1ccc(Br)o1 (centres unmarked) — lower, 1.07%
- Brc1c(CSc2nc3ccccc3o2)nc2ncccn12 — lower, -51.8%
- c1ccc2sc(SCSc3nc4ccccc4s3)nc2c1 — higher, 15.8%
- Clc1c(CSc2nc3ccccc3o2)nc2sccn12 — higher, 5.65%
- Brc1c(CSc2nc3ccccc3s2)nc2ncccn12 — lower, -69.7%
- Cc1cc(C)nc(SCc2nc3ncccn3c2Br)n1 — lower, -2.09%
- Cc1ccc(SCc2nc3ncccn3c2Br)cc1 — lower, -68%
- Clc1c(CSc2nc3ccccc3o2)nc2ccccn12 — lower, -20.4%
- Cc1cc(=O)[nH]c(SCc2nc3ncccn3c2Br)n1 — higher, 14.6%
- O=[N+]([O-])c1ccc2sc(SCc3nc4ccccn4c3Br)nc2c1 — higher, 20.2%
- COc1ccc(S(=O)(=O)Nc2ccc3c(c2)OCO3)cc1OC — higher, 21.7%
- COc1ccc(NC(=O)CSc2nnc(-c3ccccc3C)n2N)cc1 — higher, 31.2%
- CCC(Oc1ccccc1)C(=O)Nc1cc(Cl)ccc1-n1cncn1 (centres unmarked) — lower, -14.1%
- O=C1c2ccccc2C(=O)N1C(CO)C(O)c1ccc([N+](=O)[O-])cc1 (centres unmarked) — lower, -5.29%
- CC(c1nnc(SCC(=O)N2CC(=O)Nc3ccccc32)n1Cc1ccccc1)N(C)C (centres unmarked) — higher, 5.73%
- CC(C)CCNCC(O)CON=C1c2ccccc2-c2ccccc21 (centres unmarked) — lower, -32.2%
- CC(N=Cc1cc([N+](=O)[O-])ccc1O)c1ccccc1 (centres unmarked) — higher, 11.7%
- COc1ccc(C(=O)NCc2ncccc2C)cc1OC1CCN(C(C)=O)CC1 — higher, 9.32%
- CCOc1ccccc1-n1c(SCC(=O)Nc2ccccc2C(=O)O)nc2ccccc2c1=O — higher, 8.39%
- Cc1ccc(S(=O)(=O)N2CCN(CC(=O)N/N=C\c3ccncc3)CC2)cc1 — lower, -66.8%
- Cc1ccc(S(=O)(=O)N2CCN(CC(=O)N/N=C\c3cccnc3)CC2)cc1 — lower, 0.297%
- O=C(CN1CCN(S(=O)(=O)c2ccc(Br)cc2)CC1)N/N=C/c1ccncc1 — lower, -70.6%
- O=C(CN1CCN(S(=O)(=O)c2ccc(Br)cc2)CC1)N/N=C/c1cccnc1 — lower, -31.6%
- Cc1ccc(S(=O)(=O)N2CCN(CC(=O)N/N=C\c3ccc(O)c(O)c3)CC2)cc1 — lower, -8.76%
- O=C(CN1CCN(S(=O)(=O)c2ccc(Br)cc2)CC1)N/N=C/c1ccc(Cl)c([N+](=O)[O-])c1 — lower, -17.9%
- O=C1N/C(=N\c2ccccn2)SC1Cc1ccc(Cl)cc1 (centres unmarked) — higher, 4.11%
- Cc1cccc(CCNc2nc3ccc(C)cc3n3cnnc23)c1 — higher, 17.3%
- CC(C)(C)CC(C)(C)NC(=O)c1ccc2snnc2c1 — lower, -13.6%
- COc1ccc(S(=O)(=O)NC(CC(=O)N2CCC3(CC2)OCCO3)C(C)C)cc1 (centres unmarked) — higher, 10.9%
- COc1ccccc1CCC(=O)N(C)C1CCCN(Cc2ccccc2F)C1 (centres unmarked) — lower, -28%
- Cc1onc(-c2ccccc2)c1C(=O)OCc1nnc(-c2ccccc2)o1 — lower, -15.6%
- Cc1ccc(C(=O)OCc2nnc(-c3ccccc3)o2)s1 — lower, -7.37%
- Cc1ccc(C(=O)NCC(=O)OCc2nnc(-c3ccccc3)o2)cc1 — lower, -31.6%
- Cc1onc(-c2ccccc2Cl)c1C(=O)OCc1nnc(-c2ccccc2)o1 — lower, -16.7%
- Cc1csc(=O)n1CCC(=O)OCc1nnc(-c2ccc([N+](=O)[O-])cc2)o1 — lower, -67.3%
- Cc1csc(=O)n1CCC(=O)OCc1nnc(-c2ccccc2)o1 — lower, -8.45%
- Cc1onc(-c2ccccc2)c1C(=O)OCc1nnc(-c2ccc([N+](=O)[O-])cc2)o1 — lower, -71.5%
- Cc1csc(=O)n1CC(=O)OCc1nnc(-c2ccc(Cl)cc2)o1 — lower, -2.32%
- Cc1ccc(C(=O)NCC(=O)OCc2nnc(-c3ccc([N+](=O)[O-])cc3)o2)s1 — lower, -67.3%
